Shown are actives, neighbours in structure and some others; about 4.2% of the full set was active somewhere.
tim23-1 inh: inhibits growth of tim23-1 mutant yeast; S. cerevisiae tim23-1 growth, BacTiter-Glo luminescence, 24 h; inhibition, % at 20 µM; actives 1.3% (n = 330,000); AID 463212;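 active = growth inhibition of the mutant yeast at or above 50%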;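 also: temperature-sensitive mutant grown at 25 °C; plate controls were DMSO-treated mutant yeast for no effect and medium wells lacking yeast for full effect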
V-ATPase pHluor: regulators of yeast V-ATPase proton transport. S. cerevisiae, pHLuorin cytosolic pH fluorescence. response, % at 10 µM. actives 0.37% (n = 350,000); in the data active = response mostly above about 7.3%, no sharp cut-off; inactive = mostly below about 5.4%; also: actives read high
NALP3 yeast inh: NALP3 inhibition in yeast | Yeast reconstituted NLRP3/ASC/caspase-1, beta-gal luminescence, 24 h | inhibition, % at 10 µM | actives 0.39% (n = 330,000) | AID 2825;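 active = inhibition of 50% or more; inactive = inhibition below 50%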;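 also: plate controls were induced DMSO wells for no effect and uninduced yeast grown without galactose for full effect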
tim10-1 inh: growth inhibitors of tim10-1 mutant yeast; inhibition, % at 20 µM; S. cerevisiae tim10-1 ts strain growth, BacTiter-Glo, 24 h; actives 2.2% (n = 330,000); AID 463190;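 active = inhibition of at least 40%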;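 also: mutant grown at 25 °C; 0% = DMSO wells with yeast and 100% = wells holding no yeast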
TIM10 inh: TIM10 yeast growth inhibition | S. cerevisiae TIM10 strain growth, BacTiter-Glo luminescence, 24 h | inhibition, % at 10 µM | actives 1.4% (n = 330,000) | AID 463195;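 active = inhibition of 40% or more at the single tested concentration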;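 also: wild-type TIM10 isogenic control strain grown at permissive 25 °C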
NALP1 yeast inh: blocks the NALP1 inflammasome reconstituted in yeast; inhibition, % at 10 µM; actives 0.61% (n = 280,000); AID 2071; S. cerevisiae NALP1/ASC/caspase-1 growth, X-gal OD620, 72 h; in the data active = inhibition mostly above about 24%, no sharp cut-off; inactive = mostly below about 32%
V-ATPase pH SP: modulates yeast V-ATPase proton transport | shares compounds with V-ATPase pHluor | S. cerevisiae pHLuorin cytosolic pH | response, % at 10 µM | actives 2% (n = 980); in the data active = response above about 24%;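 also: plate controls were vehicle wells for no effect and positive control wells for full effect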
Active calls of the source: *; x = no result shown.

SMILES	tim23-1 inh	V-ATPase pHluor	NALP3 yeast inh	tim10-1 inh	TIM10 inh	NALP1 yeast inh	V-ATPase pH SP
CCN(CC)c1ccc(/C=N/NC(=O)c2cccc(S(=O)(=O)N3CCOCC3)c2)c(O)c1	-11.3	-1.4	6.9	23.4	7.1	-16.6	x
O=C(Nc1ccc(C2=NCCN2)cc1)c1ccc(Cl)c(C(=O)Nc2ccc(C3=NCCN3)cc2)c1	-110.4	x	15.6	-31.5	-75.6	9.6	x
O=C(O)CCc1ccc(-c2ccc(Br)cc2)n1-c1ccc(O)cc1	21.2	11.6*	17.0	15.6	17.5	16.4	-4.1
CN(C)CCNC(=O)C(=O)C1C(=O)Nc2ccccc21 (stereo not drawn)	-0.5	x	12.0	-4.3	7.1	-1.0	x
Cc1c(C(=O)N2CCOCC2)oc2ccc(S(=O)(=O)N3CCCC3)cc12	-1.3	-2.1	10.0	8.1	7.0	15.9	x
Cc1cc(C)cc(OCCCn2ccnc2)c1	5.2	9.0*	-0.1	-12.6	-4.6	x	-2.6
Cc1cccc(N2CCN(C(=O)c3ccncc3)CC2)c1C	27.7	0.7	9.8	35.1	19.3	-10.3	x
CCOC(=O)Nc1c2ccccc2nc2ccccc12	-5.0	-1.6	-4.0	6.5	23.8	7.4	-48.3
COc1cccc(N2CCN(S(=O)(=O)c3ccc4c(c3)NC(=O)CS4)CC2)c1	0.8	2.5	14.0	2.0	-1.6	19.2	x
COc1nc(Cl)cn(-c2ccc(Cl)cc2)c1=O	12.6	-3.3	16.3	20.8	8.8	29.3	-0.7
Cc1cc(NC(=O)CCC(=O)N(CC(=O)NC2CCCC2)c2cccc(F)c2)no1	13.8	-0.6	5.2	18.2	-16.4	-12.8	x
CCc1ccc(C(C(=O)NC2CCCC2)N(C(=O)/C=C/C(=O)Nc2cc(C)on2)c2ccccc2C)cc1 (stereo not drawn)	-9.3	10.1*	-3.5	18.5	-11.2	-24.8	1.9
CCC(=O)c1ccc(OCC(=O)NCc2ccccc2CN2CCCC2)cc1	6.5	1.4	0.3	5.5	9.0	x	x
O=C(Nc1ccn(Cc2c(F)c(F)cc(F)c2F)n1)c1cccc(Cn2cc([N+](=O)[O-])cn2)c1	9.7	19.2*	12.4	23.6	26.3	-8.2	1.1
CSc1nsc(SCC(=O)Nc2cccc(NC(C)=O)c2)n1	-5.9	2.6	10.7	-4.4	-3.4	7.1	x
CC(C)C[C@H](NC(=O)OC(C)(C)C)C(=O)N[C@@H](CO)[C@H](O)[C@@H]1C[C@@H]1C(=O)NC1CCCCC1	6.9	25.8*	9.6	8.1	9.1	15.2	1.6
COc1cc(NC(=O)CCn2c(=O)[nH]c3ccsc3c2=O)cc(OC)c1	8.0	7.7*	11.9	16.7	10.0	-40.7	1.8
CCOC(=O)COn1c(=O)c[n+]([O-])c2ccccc21	7.3	15.3*	0.3	7.2	-15.2	10.0	-0.6
O=S(=O)(c1ccc(Br)cc1)N1CCn2c(nc3ccccc32)C1	-7.3	1.1	-3.7	-5.9	-9.3	30.3	x
C[C@@H]1CN([C@@H](C)CO)S(=O)(=O)c2ccc(Br)cc2O[C@H]1CN(C)C(=O)c1ccccc1	x	69.1*	x	x	x	x	1.1
CSc1nccc(N2CCN(c3ccc(F)cc3)CC2)n1	-2.6	11.0*	-5.4	-21.2	14.7	7.6	-1.2
COc1ccccc1CNC(=O)C1CCN(c2ncnc3c2nc2n3CCCCC2)CC1	13.4	11.7*	7.3	-4.9	10.5	17.2	0.0
Nc1ccc2c3c(ccc([N+](=O)[O-])c13)CC2	x	-1.2	x	x	x	x	x
Cn1c(=O)c2cn3ncccc3c2n(C)c1=O	x	x	x	x	x	12.4	x
COCCNC(=O)C(c1ccc(C)o1)N(Cc1ccc(F)cc1)C(=O)Cn1nnc2ccccc21 (stereo not drawn)	7.0	24.3*	19.1	11.0	10.8	-5.1	-1.8
SMILES	tim23-1 inh	V-ATPase pHluor	NALP3 yeast inh	tim10-1 inh	TIM10 inh	NALP1 yeast inh	V-ATPase pH SP
COc1ccc(CNC(=S)NCc2ccc(OC)cc2)cc1	-4.7	7.1*	24.4	9.5	-14.6	-4.8	-1.1
COc1cc(/C=C(\C#N)C(=O)NCC2CCCO2)ccc1OCC(N)=O (stereo not drawn)	4.1	4.4	7.4	17.9	-2.6	-6.6	x
COc1cccc(NC(=O)NCCCSC2CCCCC2)c1	34.9	-0.1	16.8	32.1	21.7	1.8	x
O=C(NCCO)C(=O)c1c(-c2ccc(Cl)cc2)cc2ccccn12	2.1	-2.0	13.7	10.9	-5.0	-7.8	x
CCOC(=O)c1ccc(N2C(=O)CC(N3CCN(Cc4ccccc4)CC3)C2=O)cc1 (stereo not drawn)	25.5	5.9	20.5	28.3	7.7	1.5	x
COc1ccc(C(=O)Nc2ccccc2C(=O)NCc2ccco2)cc1OC	37.0	-1.4	3.0	28.6	30.1	-9.5	x
Cc1ccc(S(=O)(=O)NC(=O)NCCCCNC(=O)NS(=O)(=O)c2ccc(C)cc2)cc1	12.8	17.6*	7.5	12.4	-5.4	11.5	1.1
